From PubChem
VACV mCherry inh – inhibitors of vaccinia virus infection (mCherry reporter signal). AID 720579. Potency, µM (titrated, usually from 36.5 µM), for inactives: at the highest dose activity change, negative = inhibition, usual class: inhibitors. Vaccinia virus mCherry reporter infection, fluorescence. 310,000 tested, 0.63% active; calls by dose curve; tested in A549 cells; further: on the % scale 0 is the no-effect control and ±100 the full control effect; nearly all actives have a fitted effect of over 35% in size
HCV inh – blocks hepatitis C virus. Huh7.5.1 HCVcc-Cre infection, luciferase reporter, 44 h. Potency, µM (top dose mostly 41.8 µM), for the others: at the top dose activity change, negative = inhibition, actives largely listed as inhibitors. 340,000 tested, 3.4% active. AID 651820; further: on the % scale 0 is the no-effect control and ±100 the full control effect
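Cells (1,000/well) were plated 4 h before compound, then infected with HCVcc-Cre virus (~0.5 moi). After 44 h further culture, infection was read as luciferase luminescence following a 15 min substrate incubation at room temperature.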
Pf growth 48h – P. falciparum growth inhibition at 48 hours (one generation); 310,000 tested, 5.9% active; P. falciparum luciferase growth in erythrocytes, 48 h; AID 504832; Potency, µM (titrated, usually from 28.7 µM), inactives show at the top dose activity change, negative = inhibition, usual class: inhibitors; further: on the % scale 0 is the no-effect control and ±100 the full control effect
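Compounds are pin-transferred into medium, infected erythrocytes (2% hematocrit, 0.1% parasitemia final) are added, and plates sit one parasite generation at 37 C in 5% CO2. Detection reagent is then added and luminescence measured.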
VACV Venus inh – vaccinia inhibition (Venus reporter); Vaccinia virus Venus reporter expression, fluorescence; Potency, µM (highest dose often 36.5 µM), for inactives: top-dose activity change, negative = inhibition, usual class: inhibitors; 330,000 tested, 0.46% active; calls by dose curve; tested in A549 cells; further: on the % scale 0 is the no-effect control and ±100 the full control effect; nearly all actives have a fitted effect of over 30% in size
NS1 inh – influenza NS1 inhibition; Potency, µM (titrated, usually from 46.1 µM), for the others: top-dose activity, positive = more growth; 270,000 tested, 0.4% active; AID 2326; calls by dose curve; further: actives are rising curves; nearly all actives have a fitted effect of over 50% in size
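Read-out: OD600 growth recovery of NS1-expressing budding yeast. Cells grown overnight at 30C in -URA glucose medium, washed, resuspended and diluted 1:100 in 2% galactose assay medium, pH 6.0. Same strain lacking NS1 served as positive control.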
Pf growth 96h – inhibits malaria parasite growth, 96 h; 320,000 tested, 6.9% active; AID 504834; Potency, µM (doses to about 28.7 µM), inactives show top-dose activity change, negative = inhibition, hits mostly inhibitors; P. falciparum luciferase reporter growth, 96 h; further: on the % scale 0 is the no-effect control and ±100 the full control effect
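Plates of compound plus infected erythrocytes (2% hematocrit, 0.05% parasitemia final) incubate 96 hours, 37 C, 5% CO2. Detection reagent added; reduced luminescence from the parasites' luciferase reporter flags inhibition.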
Numbers without * were called inactive; i = inactive; ? = inconclusive; . = no result shown; [ ] = another dose, or the depositor's remark. Sampled rows, rich in hits. Any-hit rate of the full collection: about 11%. Unless noted, the call rests on the fitted dose curve; in most records, active means well fitted inhibition curve with a large enough effect; inconclusive means small, poorly fitted or top-dose-only effect, or another doubt; inactive means no such curve, though single readings can be large or run the other way. Potency means the concentration at half of the fitted maximal effect.

SMILES	VACV mCherry inh	HCV inh	Pf growth 48h	VACV Venus inh	NS1 inh	Pf growth 96h
CCN1CCN(C(=O)c2cc(COc3ccc(F)cc3F)on2)[C@@H](C)C1=O	-11.9%	11.2µM*	0.0%	-11.6%	-9.6%	-1.6%
O=S1(=O)N=C2CCCCCN2C(c2ccncc2)N1 (configuration not stated)	-14.1%	13.2%	.	-13.3%	-1.9%	.
O=C(c1cccc(Cl)c1)c1nn(-c2ccccc2)c(=O)cc1C(F)(F)F	.	21.3%	?	-49.1%	-66.3%	13.1µM*
Cc1cccc(Cn2cccc2CNS(=O)(=O)c2ccc(Br)cc2)c1	-27.7%	.	.	-10.6%	.	.
COc1ccccc1N1CCN(S(=O)(=O)c2cc(C(=O)Nc3ccc(Oc4ccccc4)cc3)ccc2F)CC1	-2.6%	.	.	-24.4%	.	.
COc1ccc(CN(C)C[C@H]2OCCCC[C@H](C)Oc3ccc(NC(=O)CCC(F)(F)F)cc3C(=O)N([C@@H](C)CO)C[C@@H]2C)cc1	-6.2%	.	.	-24.8%	.	.
O=C(N/N=C\c1ccccc1)c1sccc1-n1cccc1	.	22.6%	57.5%	-11.5%	-13.7%	41.3%
CC(=O)c1cccc(NC(=O)C2CCCCC2)c1	.	-0.3%	7.9%	.	-13.2%	1.47µM*
COc1ccc(C2CC(=O)c3c(C)nc(N4CCN(Cc5ccccc5)CC4)nc3C2)cc1OC (configuration not stated)	.	3.55µM*	8.28µM*	.	-1.3%	10.4µM*
COc1cccc(OCc2cc(C(=O)N(C)Cc3nc(C)cs3)no2)c1	-24.5%	-2.2%	8.9%	-8.5%	-2.4%	6.57µM*
COCCn1nnnc1SCC(=O)Nc1ccc2c(c1)OCO2	i	16.9%	8.0%	-6.3%	1.2%	2.6%
Cc1noc(C)c1COC(=O)CCN1c2ccccc2Sc2ccccc21	.	-24.5%	?	.	2.8%	11.7µM*
CNc1sc(C(=O)c2ccccc2F)c(N)c1-c1nc2ccccc2s1	.	12.6µM*	.	.	-4.6%	?
O=C(N1CCOCC1)N(Cc1cccs1)C1CCCC1	.	1.0%	-7.1%	3.0%	4.4%	7.38µM*
O=C(NN=Cc1ccc(O)cc1)c1ccccc1NS(=O)(=O)c1cccs1	.	9.9%	.	.	.	.
CC(C)Cn1cc(C(=O)NC2CCN(Cc3ccccc3)CC2)c2c3ccccc3n(C)c2c1=O	.	.	2.62µM*	.	5.6%	?
CN(CCOc1ccc(Cl)cc1)C(=O)C1CCN(C(=O)c2ccc(Cl)cc2)CC1	-8.8%	?	?	-23.9%	-20.0%	?
O=C(NNc1ccc(C(F)(F)F)cc1[N+](=O)[O-])c1ccc(NS(=O)(=O)c2ccc(F)cc2)cc1	?	-2.9%	?	?	11.0%	8.28µM*
O=C(CSc1nc2ccccc2s1)NC(=O)NCc1ccco1	.	-13.0%	0.0%	.	?	34.1%
COc1cc2c3c(c1)C1(C(=O)N3C(C)(C)C=C2C)C(C#N)=C(N)Oc2cc(C)oc(=O)c21 (configuration not stated)	.	-15.9%	5.86µM*	-24.7%	3.0%	-28.5%
CN1/C(=C\C(=O)Nc2cccc(Cl)c2)C(C)(C)c2ccccc21	-23.1%	31.6µM*	?	-9.8%	-26.7%	?
